Molecules are shown by their SMILES. About 83,000 compounds went through this panel and 20% of them were active in at least one assay; those are over-represented in the sample as a whole.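 How to read the values: 0–100, growth inhibition (40 = 60% inhibited); 0, no net growth; -100 to 0, cell death (-40 = 40% of starting cells died; -100 = all dead).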 A number with no mark means an inactive call. The source made the active and inactive calls. The calls were made as follows: active = growth percent below 10; inactive = the rest.

Test systems include NCI-H23 lung; NCI-H226 lung; NCI-H322M lung; HOP-62 NSCLC; NCI-H460 lung; NCI-H522 lung; A549/ATCC NSCLC; 786-0 renal; COLO 205 colon; DU-145 prostate.
Common to all, as to test: NCI-60 one-dose screen, 48 h (100 = growth as untreated, 0 = no growth, -100 = all killed)
Common to all, as to conditions: 10 µM

Consider `Cc1ccc(NC(=O)Nc2cccnc2)cc1NC(=O)Nc1cccnc1`, for which the growth is 88.4% with NCI-H23 lung; 95.3% in the assay on NCI-H226 lung; 100% in the assay on NCI-H322M lung; 117% in the assay on HOP-62 NSCLC; 85.9% with NCI-H460 lung; -37.3% (active) in the assay on NCI-H522 lung. Also, the growth was 30.8% in the assay on A549/ATCC NSCLC, 94.8% with 786-0 renal, 118% in the assay on COLO 205 colon and 98.2% in the assay with DU-145 prostate.
As to `C#Cc1ccc(-n2c(/C=C/c3cc(OC)cc(OC)c3)nc3ncccc3c2=O)cc1`, the growth in the assay on NCI-H23 lung was 89%; in the assay on NCI-H226 lung, 65.8%; with NCI-H322M lung, 72.5%; with HOP-62 NSCLC, 48.6%; with NCI-H460 lung, 94.6%; with NCI-H522 lung it was 7.88% (active). The growth is 68.4% with A549/ATCC NSCLC, 81% in the assay with 786-0 renal, 117% with COLO 205 colon and 93.2% in the assay with DU-145 prostate.
On to `Cc1cc(N(CCCNc2ccnc3cc(Cl)ccc23)Cc2ccc3c(c2)OCO3)nc(N2CCOCC2)n1`, for which the growth is 50.9% in the assay on NCI-H23 lung; 67.2% in the assay on NCI-H226 lung; 37.5% in the assay on NCI-H322M lung; 10.1% in the assay with HOP-62 NSCLC; 20.2% with NCI-H460 lung; 8.51% (active) in the assay with NCI-H522 lung. The growth was 28.7% with A549/ATCC NSCLC, -20.4% (active) with 786-0 renal, -54% (active) in the assay on COLO 205 colon and 38% in the assay on DU-145 prostate.
Turning to `COc1ccc(-c2nn(-c3cccc(NC(=O)Nc4ccccc4)c3)cc2-c2ccncc2)cc1Cl`, the growth with NCI-H23 lung is 42.6%; in the assay with NCI-H226 lung it was 70.6%; in the assay with NCI-H322M lung, 39.5%; in the assay with HOP-62 NSCLC, 46%; with NCI-H460 lung it was 4.93% (active); in the assay on NCI-H522 lung it was 5.77% (active). The growth with A549/ATCC NSCLC is -4.41% (active); in the assay on 786-0 renal, 42.2%; in the assay on COLO 205 colon, -50.6% (active); in the assay with DU-145 prostate, 50.1%.
Turning to `COc1ccc(-c2ccc(-c3ccc(C(=N)N)cn3)o2)cc1`, the growth in the assay with NCI-H23 lung was 85.1%; with NCI-H226 lung it was 78.7%; in the assay with NCI-H322M lung, 77.6%; with HOP-62 NSCLC it was 72.1%; in the assay on NCI-H460 lung, 82.2%; in the assay on NCI-H522 lung it was 76.6%. The growth in the assay with A549/ATCC NSCLC is 69.5%; in the assay on 786-0 renal, 91.3%; in the assay on COLO 205 colon, -41.2% (active); in the assay on DU-145 prostate, 88.6%.
As to `COc1ccc(N2C(=O)C3c4[nH]c5ccc(OCc6ccccc6)cc5c4C4CCC(C(C)C)CC4C3C2=O)cc1` (stereo not given), the growth is 104% in the assay on NCI-H23 lung; 104% in the assay on NCI-H226 lung; 102% with NCI-H322M lung; 113% in the assay with HOP-62 NSCLC; 103% in the assay with NCI-H460 lung; 34.6% in the assay with NCI-H522 lung. Moreover, the growth with A549/ATCC NSCLC was 99.4%; in the assay with 786-0 renal it was 97.6%; in the assay on COLO 205 colon, 102%; in the assay with DU-145 prostate, 113%.
`COc1cc(/C=N/NC(=O)c2ccccc2Nc2ccnc(C(F)(F)F)c2)ccc1O`: the growth is 91.8% with NCI-H23 lung; 238% in the assay with NCI-H226 lung; 130% with NCI-H322M lung; 110% with HOP-62 NSCLC; 108% in the assay with NCI-H460 lung; 102% with NCI-H522 lung. Further, the growth with A549/ATCC NSCLC was 66.9%; in the assay on 786-0 renal it was 106%; with COLO 205 colon, 115%; in the assay on DU-145 prostate, 130%.
Turning to `N=C(N)c1ccc(-c2ccc(-c3cccs3)s2)s1`, the growth with NCI-H23 lung was 51.8%; in the assay with NCI-H226 lung, 74.2%; with NCI-H322M lung, -29.8% (active); in the assay with HOP-62 NSCLC, -67.4% (active); in the assay with NCI-H460 lung it was -82.2% (active); in the assay with NCI-H522 lung, -69.5% (active). The growth in the assay with A549/ATCC NSCLC is -63.2% (active); in the assay with 786-0 renal, -88.6% (active); with COLO 205 colon it was -93.8% (active); in the assay on DU-145 prostate it was -91.6% (active).
For `C(CCCC1=NCCO1)CCCC1=NCCO1`, the growth with NCI-H23 lung is 97.2%; in the assay with NCI-H226 lung, 95.8%; with NCI-H322M lung, 118%; in the assay with HOP-62 NSCLC, 107%; in the assay on NCI-H460 lung, 104%; in the assay with NCI-H522 lung it was 103%. Moreover, the growth was 101% in the assay on A549/ATCC NSCLC, 99.1% with 786-0 renal, 99.5% in the assay on COLO 205 colon and 108% in the assay on DU-145 prostate.
`N=C1c2nc3n(c2C(=O)c2nc4n(c21)CCCC4)CCCC3`: the growth is -70.4% (active) in the assay on NCI-H23 lung; 57.1% in the assay with NCI-H226 lung; 27.7% in the assay on NCI-H322M lung; 52.3% in the assay with HOP-62 NSCLC; 4.62% (active) with NCI-H460 lung; 10.5% in the assay on NCI-H522 lung. For the same compound, the growth is -30.6% (active) in the assay with A549/ATCC NSCLC, 89% in the assay on 786-0 renal, -88.6% (active) in the assay on COLO 205 colon and -93.9% (active) in the assay with DU-145 prostate.
As for `COc1ccc(/C=C/C(=O)Nc2ccc(-c3nc4ccc(OC)cc4s3)cc2)cc1`, the growth was 94.7% in the assay on NCI-H23 lung; 99.9% with NCI-H226 lung; 112% with NCI-H322M lung; 101% with HOP-62 NSCLC; 106% with NCI-H460 lung; 91.2% in the assay on NCI-H522 lung. The growth in the assay on A549/ATCC NSCLC is 103%; in the assay with 786-0 renal, 103%; in the assay with COLO 205 colon, 121%; in the assay with DU-145 prostate it was 117%.
Regarding `CC1(C)OC2=C(CC1Br)C(=O)C(=O)c1ccccc12` (stereo not given), the growth is -64.3% (active) in the assay with NCI-H23 lung; -6.31% (active) with NCI-H226 lung; 27.1% in the assay with NCI-H322M lung; -88.1% (active) in the assay on HOP-62 NSCLC; 3.62% (active) in the assay with NCI-H460 lung; -67.6% (active) in the assay on NCI-H522 lung. Also, the growth was -39.9% (active) in the assay with A549/ATCC NSCLC, -40.4% (active) in the assay with 786-0 renal, -87.8% (active) with COLO 205 colon and -95.1% (active) with DU-145 prostate.
As to `CC(=O)c1cc(Br)ccc1O`, the growth in the assay with NCI-H23 lung was 105%; with NCI-H226 lung, 101%; in the assay with NCI-H322M lung, 127%; in the assay on HOP-62 NSCLC it was 118%; in the assay on NCI-H460 lung it was 105%; with NCI-H522 lung it was 87.4%. Further, the growth in the assay on A549/ATCC NSCLC is 107%; with 786-0 renal it was 104%; in the assay on COLO 205 colon it was 121%; in the assay on DU-145 prostate it was 114%.

(Values after PubChem BioAssay (NCI).)
